Data: PubChem BioAssay (EPA / NIEHS)
Records with an inconclusive call do not appear. Active and inactive are the calls of the source. Rule for the calls: active = hit-call score of the fitted dose curve at least 0.9, where 1 is the maximum; inconclusive = response in the unintended direction; inactive = score below 0.9.

Tested on: not listed separately
Assay: ACEA_AR_agonist_AUC_viability: ACEA Biosciences xCELLigence Real-Time Cell Analysis on Androgen Receptor Agonism for Viability (AID 2283775);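 for AC50: viability read 80 hours after compound addition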
Summary of the method: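 Viability endpoint from xCELLigence impedance in 22Rv1 prostate cells at 80 h. Eight-point series, 100 uM maximum final.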

Compound	outcome	AC50
CO[Si](C)(C)OC	inactive	
CC(C)(C)N	inactive	
CCCCCCCCCCCCCCCCCCOS(=O)(=O)O	inactive	
CCCCCCCCCCCC(=O)N(C)CC(=O)O	inactive	
O=C(O)C1CCC(C(=O)O)CC1 (stereo not drawn)	inactive	
Cc1c(C(=O)c2c[nH]n(C)c2=O)ccc(S(C)(=O)=O)c1C1=NOCC1	inactive	
O=C(OCCc1ccccc1)c1ccccc1	inactive	
O=C(Oc1ccccc1)c1ccccc1O	inactive	
C[Si](C)(C)N[Si](C)(C)C	inactive	
CC(C)COC(=O)CC(C(=O)OCC(C)C)S(=O)(=O)O (stereo not drawn)	inactive	
CC(=O)OC1CCCCC1C(C)(C)C (stereo not drawn)	inactive	
CC(=O)OC(C)c1ccccc1 (stereo not drawn)	inactive	
CC1(C)[C@@H]2CC[C@@]1(C)C(=O)C2	inactive	
CC(C)c1cc(C(C)C)cc(C(C)C)c1	inactive	
CCC(C)(O)CCCC(C)C (stereo not drawn)	inactive	
Oc1ccc(-c2ccccc2)c(Cl)c1	inactive	
CCCC=C(C=O)CC	inactive	
CC(C)(C)C1CCC(=O)CC1	inactive	
O=C(O)CCC(=O)O	inactive	
CCCCC(C=O)CC (stereo not drawn)	inactive	

Compound	outcome	AC50
CCCCCCCCCC[N+](C)(CCCCCCCCCC)CCC[Si](OC)(OC)OC		5.04 µM (active)
CCCCCCC=O	inactive	
CCCCNS(=O)(=O)c1ccccc1	inactive	
CCCC(CC)c1ccccc1 (stereo not drawn)	inactive	
O=C(Nc1ccccc1)c1cc(Cl)ccc1O		14.3 µM (active)
CN(C)Cc1cc(CN(C)C)c(O)c(CN(C)C)c1		4.16 µM (active)
C=C(C)C1CC=C(C)CC1 (stereo not drawn)	inactive	
CCC[Si](OC)(OC)OC	inactive	
CCCCCCCCCCCCCC(=O)OC(C)C	inactive	
CC(=O)OCc1ccccc1	inactive	
CCCCC(CC)COC(=O)/C=C/c1ccc(OC)cc1 (stereo not drawn)	inactive	
O=C(OCc1ccccc1)c1ccc(O)cc1	inactive	
CCCCCCCCCC(C)=O	inactive	
CCCCCCCCC(CO)CCCCCC (stereo not drawn)	inactive	
CCCCC(=O)O	inactive	
CCN1CN(CC)CN(CC)C1	inactive	
Cc1cc(C)n(CO)n1	inactive	
CCCCc1ccc(Cl)cc1	inactive	
C=C[Si](OCCOC)(OCCOC)OCCOC	inactive	

Tested on: not listed separately
Assay: ACEA_AR_antagonist_AUC_viability: ACEA Biosciences xCELLigence Real-Time Cell Analysis on Androgen Receptor Antagonism for Viability (AID 2283776);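 note: 22Rv1 human prostate cancer cells growing on impedance electrode plates; area under impedance growth curve at 80 h after dosing as viability; hits lower the growth signal relative to DMSO meaning cytotoxicity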
Summary of the method: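 Impedance read-out (RT-CES): area under growth curve at 80 h post-dose, loss of signal scored vs DMSO baseline. 22Rv1 cells; 8-pt 1:4 series, top 100 uM final, ≤0.5% DMSO; biological duplicate.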

Compound	outcome	AC50
CC(C)(C)N	inactive	
CCCCCCCCCCCC(=O)N(C)CC(=O)O	inactive	
Cc1c(C(=O)c2c[nH]n(C)c2=O)ccc(S(C)(=O)=O)c1C1=NOCC1	inactive	
CC(=O)OC1CCCCC1C(C)(C)C (stereo not drawn)	inactive	
CC(=O)OC(C)c1ccccc1 (stereo not drawn)	inactive	
CC1(C)[C@@H]2CC[C@@]1(C)C(=O)C2	inactive	
CCC(C)(O)CCCC(C)C (stereo not drawn)	inactive	
Oc1ccc(-c2ccccc2)c(Cl)c1		0.598 µM (active)
CCCCCCCCCC[N+](C)(CCCCCCCCCC)CCC[Si](OC)(OC)OC		16.1 µM (active)
CCCCCCC=O	inactive	
CCC[Si](OC)(OC)OC	inactive	
CC(=O)OCc1ccccc1	inactive	
CCCCCCCCC(CO)CCCCCC (stereo not drawn)	inactive	
CCCCC(=O)O	inactive	
Cc1cc(C)n(CO)n1	inactive	
CCCCc1ccc(Cl)cc1	inactive	

Tested on: not listed separately
Assay: ACEA_ER_AUC_viability: ACEA Biosciences xCELLigence Real-Time Cell Analysis on Estrogen Receptor Agonism for Viability (AID 2283782);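 note: hit means loss of impedance signal meaning reduced cell growth or viability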
Summary of the method: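 Continuous-exposure impedance cell analysis uses T-47D cells in charcoal-stripped serum, eight 1:4 dilutions topping at 100 uM final, biological duplicate. Area under the growth curve at 80 h is fitted against DMSO baseline.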

Compound	outcome	AC50
CO[Si](C)(C)OC	inactive	
CC(C)(C)N	inactive	
CCCCCCCCCCCCCCCCCCOS(=O)(=O)O		75.4 µM (active)
O=C(O)C1CCC(C(=O)O)CC1 (stereo not drawn)	inactive	
O=C(OCCc1ccccc1)c1ccccc1		85.9 µM (active)
O=C(Oc1ccccc1)c1ccccc1O	inactive	
C[Si](C)(C)N[Si](C)(C)C	inactive	
CC(C)COC(=O)CC(C(=O)OCC(C)C)S(=O)(=O)O (stereo not drawn)	inactive	
CC1(C)[C@@H]2CC[C@@]1(C)C(=O)C2	inactive	
CC(C)c1cc(C(C)C)cc(C(C)C)c1	inactive	
Oc1ccc(-c2ccccc2)c(Cl)c1		82.6 µM (active)
CCCC=C(C=O)CC	inactive	
CC(C)(C)C1CCC(=O)CC1	inactive	
O=C(O)CCC(=O)O	inactive	
CCCCC(C=O)CC (stereo not drawn)	inactive	
CCCCCCCCCC[N+](C)(CCCCCCCCCC)CCC[Si](OC)(OC)OC		17 µM (active)
CCCCNS(=O)(=O)c1ccccc1	inactive	
CCCC(CC)c1ccccc1 (stereo not drawn)	inactive	
O=C(Nc1ccccc1)c1cc(Cl)ccc1O		82.1 µM (active)
C=C(C)C1CC=C(C)CC1 (stereo not drawn)	inactive	
CCCCCCCCCCCCCC(=O)OC(C)C	inactive	
CC(=O)OCc1ccccc1	inactive	
CCCCC(CC)COC(=O)/C=C/c1ccc(OC)cc1 (stereo not drawn)		40.1 µM (active)
O=C(OCc1ccccc1)c1ccc(O)cc1		82.6 µM (active)
CCCCCCCCCC(C)=O	inactive	
CCCCCCCCC(CO)CCCCCC (stereo not drawn)		33.9 µM (active)
CCN1CN(CC)CN(CC)C1		66.4 µM (active)
CCCCc1ccc(Cl)cc1	inactive	
C=C[Si](OCCOC)(OCCOC)OCCOC	inactive	

Biological target: AR (gene 367) (UniProt P10275)
Sequence (P10275 whole entry, looked up): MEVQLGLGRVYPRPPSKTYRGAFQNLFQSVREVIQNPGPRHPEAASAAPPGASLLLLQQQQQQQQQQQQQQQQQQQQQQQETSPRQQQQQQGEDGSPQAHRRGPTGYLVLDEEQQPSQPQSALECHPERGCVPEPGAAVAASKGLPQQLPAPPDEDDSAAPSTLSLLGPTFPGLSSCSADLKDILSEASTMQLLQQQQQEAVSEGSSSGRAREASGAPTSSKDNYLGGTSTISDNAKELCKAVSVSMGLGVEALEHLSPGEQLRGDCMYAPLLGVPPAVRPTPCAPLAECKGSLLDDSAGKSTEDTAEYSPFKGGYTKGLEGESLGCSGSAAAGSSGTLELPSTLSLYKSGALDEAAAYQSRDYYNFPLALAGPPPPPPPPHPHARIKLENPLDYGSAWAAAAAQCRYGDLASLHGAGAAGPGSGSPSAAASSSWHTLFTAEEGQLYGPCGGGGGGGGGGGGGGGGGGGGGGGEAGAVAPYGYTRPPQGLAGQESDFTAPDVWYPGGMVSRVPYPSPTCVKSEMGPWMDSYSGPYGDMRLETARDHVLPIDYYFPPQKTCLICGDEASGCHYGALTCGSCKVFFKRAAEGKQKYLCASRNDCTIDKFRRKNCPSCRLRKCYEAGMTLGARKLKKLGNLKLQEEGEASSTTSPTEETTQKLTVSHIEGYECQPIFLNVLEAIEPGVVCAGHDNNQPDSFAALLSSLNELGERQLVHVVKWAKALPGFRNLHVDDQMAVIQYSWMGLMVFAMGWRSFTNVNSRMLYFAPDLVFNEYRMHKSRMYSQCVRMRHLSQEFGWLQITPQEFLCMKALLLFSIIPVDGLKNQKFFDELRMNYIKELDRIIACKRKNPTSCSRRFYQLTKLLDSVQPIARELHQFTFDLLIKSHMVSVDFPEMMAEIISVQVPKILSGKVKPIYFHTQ
Assay: ACEA_AR_agonist_80hr: ACEA Biosciences xCELLigence Real-Time Cell Analysis on Androgen Receptor Agonism for Proliferation (AID 2283783);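 note: hits increase impedance growth signal above DMSO baseline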
Summary of the method: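 Real-time cell-growth kinetics were recorded by electrode impedance in 22Rv1 cells exposed to test chemicals up to 100 uM final; the 80 h timepoint served as the readout, fitted upward relative to DMSO controls, in biological duplicate.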

Compound	outcome
Oc1ccc(-c2ccccc2)c(Cl)c1	inactive
CN(C)Cc1cc(CN(C)C)c(O)c(CN(C)C)c1	inactive
CCC[Si](OC)(OC)OC	inactive

Biological target: AR (gene 367) (UniProt P10275)
Assay: ACEA_AR_antagonist_80hr: ACEA Biosciences xCELLigence Real-Time Cell Analysis on Androgen Receptor Antagonism for Proliferation (AID 2283787);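 note: 22Rv1 human prostate cancer cells with growth followed by electrical impedance; hits lower the impedance growth signal relative to DMSO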
Summary of the method: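 Using 22Rv1 cells held in assay medium, we dosed compounds (100 uM maximum final, 1:4 serial, eight points, 0.5% DMSO at top) and recorded cell-electrode impedance; the 80 hr timepoint was analyzed against DMSO.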

Compound	outcome	AC50
Cc1c(C(=O)c2c[nH]n(C)c2=O)ccc(S(C)(=O)=O)c1C1=NOCC1	inactive	
CC(=O)OC1CCCCC1C(C)(C)C (stereo not drawn)	inactive	
Oc1ccc(-c2ccccc2)c(Cl)c1		0.56 µM (active)
CCCCCCCCCCCCCC(=O)OC(C)C	inactive	
CC(=O)OCc1ccccc1	inactive	
CCCCCCCCCC(C)=O	inactive	
